Screens deposited in PubChem BioAssay by National Center for Advancing Translational Sciences (NCATS).
SMN2 splice enh = increases expression of the SMN2 splice variant. HEK293 SMN2-luciferase splicing reporter, luminescence, 30-36 h. Potency, µM (highest dose often 46.1 µM), without a hit: top-dose activity change, positive = activation, actives largely listed as activators. 210,000 compounds, 2.8% hits. AID 1458; note: % of control where 0% means no effect; nearly all actives have a fitted effect of over 55% in size
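qHTS luciferase splicing reporter: luminescence rises when SMN2 exon 7 is included in transfected HEK293 cells. Compound exposure lasted 30-36 h at 37C, with 4.5 mM final sodium butyrate as control, followed by a ONE-Glo read.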
Luc counter = Kinase-Glo luciferase inhibition (counter-screen); Kinase-Glo luciferase, ATP luminescence, 8 min; Q27757; 200,000 compounds, 0.28% hits; AID 1379; Potency, µM (top dose mostly 38.3 µM), for inactives: at the top dose activity change, negative = inhibition, actives largely listed as inhibitors; note: % is set by controls: 0 for no effect and ±100 for the full control effect; nearly all actives have a fitted effect of over 60% in size
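Substrate mix (final 50 mM imidazole pH 7.2, 50 mM KCl, 7 mM MgCl2, 10 uM ATP, 0.01% Tween 20, 0.05% BSA) plus pin-tool compound, then Kinase-Glo detection mix; 8 min ambient, luminescence read.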
NPC1 promoter act = activates the NPC1 promoter | 320,000 compounds, 2.4% hits | Huh7 NPC1 promoter luciferase reporter, 24 h | Potency, µM (titrated, usually from 9.22 µM), inactives show top-dose activation, actives largely listed as activators; note: % of control where 0% means no effect; nearly all actives have a fitted effect of over 60% in size
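Luminescence from an NPC1 promoter-driven luciferase reporter in stably transfected Huh7 cells was measured after 24 h compound treatment at 37 °C, followed by 10 min ambient incubation with luciferase detection reagent.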
FLuc modulator = counter-screen for miR-21 project: firefly luciferase inhibitors or activators | purified FLuc, Km substrates, luminescence inhibition | AID 588342 | Potency, µM (series often up to 57.5 µM), inactives show top-dose activity change, negative = inhibition, most hits filed as inhibitors | P08659 | 360,000 compounds, 6.9% hits;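 note: plate controls were vehicle for no effect and reference inhibitor for full effect; nearly all actives have a fitted effect of over 55% in size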
Target sequence (P08659 whole entry, looked up): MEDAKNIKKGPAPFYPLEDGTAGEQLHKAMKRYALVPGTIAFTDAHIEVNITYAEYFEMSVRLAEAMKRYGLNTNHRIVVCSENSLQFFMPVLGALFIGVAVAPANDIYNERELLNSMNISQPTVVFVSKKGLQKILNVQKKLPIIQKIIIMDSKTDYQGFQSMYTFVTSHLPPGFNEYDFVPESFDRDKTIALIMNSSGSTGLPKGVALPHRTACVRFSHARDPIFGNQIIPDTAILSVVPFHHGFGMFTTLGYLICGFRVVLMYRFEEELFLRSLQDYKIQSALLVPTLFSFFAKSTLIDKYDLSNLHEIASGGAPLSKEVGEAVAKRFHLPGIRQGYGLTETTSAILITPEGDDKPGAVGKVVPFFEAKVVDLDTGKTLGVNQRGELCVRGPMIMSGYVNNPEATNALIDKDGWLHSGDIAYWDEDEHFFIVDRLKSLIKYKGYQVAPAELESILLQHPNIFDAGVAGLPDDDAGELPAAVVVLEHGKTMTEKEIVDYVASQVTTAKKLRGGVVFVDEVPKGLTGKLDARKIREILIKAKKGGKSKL
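Biochemical qHTS of compounds, final roughly 60 µM downward over six points, against 10 nM purified firefly luciferase using Km concentrations of substrates (10 uM D-luciferin, 10 uM ATP) in Tris acetate pH 7.5 buffer; luminescence output.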
ELG1 genotoxic = genotoxicity induction in ELG1-luciferase HEK293T cells; HEK293T ELG1-luciferase reporter, luminescence, 16 h; Potency, µM (series often up to 46 µM), for the others: at the highest dose activity change, positive = activation, most hits filed as activators; 330,000 compounds, 1.3% hits; note: % of control where 0% means no effect; nearly all actives have a fitted effect of over 60% in size
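Genotoxicity was scored as increased ELG1-luciferase reporter signal, measured by ONE-Glo luminescence (30 min, room temperature). Compound or vehicle exposure of the HEK293T reporter cells lasted 16 hr at 37°C.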
Rab9 prom act = activates the Rab9 promoter | Potency, µM (doses to about 9.22 µM), without a hit: at the top dose activation, negative = inhibition, actives largely listed as activators | 320,000 compounds, 2.8% hits | Huh7 Rab9 promoter-luciferase reporter, luminescence, 24 h; note: % of control where 0% means no effect; nearly all actives have a fitted effect of over 60% in size
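Promoter activation is measured as luciferase luminescence in Huh7 cells stably transfected with a Rab9 promoter–luciferase construct, following 24 h compound exposure at 37 °C and 10 min reagent incubation at ambient temperature.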
Numbers without * were called inactive; [ ] = remark or other dose. Compounds with a hit are over-represented: about 7.3% of the library has one in this group of screens. Calls come from the whole dose curve; as a rule, active = well fitted curve in the direction sought with a large enough effect; inconclusive = small, poorly fitted or top-dose-only effect, or another doubt; inactive = no such curve, though single readings can be large; an effect the other way counts as inactive or inconclusive. Potency is the fitted concentration of half-maximal effect.

How did C=C(C)C(=O)N1CC2(CC(c3cccc(NC(=O)COc4ccc(Cl)cc4)c3)=NO2)C[C@@H]1C(N)=O (some centres not stated) do in these assays?
NPC1 promoter act: 1%; FLuc modulator: 12µM*; ELG1 genotoxic: -5%; Rab9 prom act: -7%

What do the screens show for `CCc1cccc(CC)c1NC(=O)c1cc(S(=O)(=O)N2CCc3ccccc32)cn1C`?
FLuc modulator: -4%

How did CCCc1cc(C(=O)NCc2cccnc2)no1 do in these assays?
SMN2 splice enh: -3%; Luc counter: -1%; NPC1 promoter act: -2%; FLuc modulator: -2%; ELG1 genotoxic: 6%; Rab9 prom act: 4%

Results for Cc1nn2cc(-c3ccc(-c4ccccc4)cc3)nc2s1 ?
SMN2 splice enh: inconclusive; Luc counter: 7%; NPC1 promoter act: 0.63µM*; FLuc modulator: 0.54µM*; ELG1 genotoxic: 0.82µM*; Rab9 prom act: inconclusive

Results for O=C(Nc1ccc2ccccc2n1)c1ccc(Cl)cc1 ?
NPC1 promoter act: 1µM*; FLuc modulator: 2.1µM*; ELG1 genotoxic: inconclusive; Rab9 prom act: 0.63µM*

How did COc1ccc(NC(=O)CSc2nc(-c3ccccc3)[nH]c2-c2ccccc2)cc1OC do in these assays?
SMN2 splice enh: -12%; FLuc modulator: -16%

How did O=C(c1cccn1-c1nnc(N2CCCC2)s1)N1CCN(c2ccc(Cl)cc2)CC1 do in these assays?
FLuc modulator: -10%

How did N#Cc1ccc(C[C@H](C(=O)O)N2C(=O)c3ccc(C(=O)O)cc3C2=O)cc1 do in these assays?
NPC1 promoter act: 3%; FLuc modulator: 3%; Rab9 prom act: 0%

What do the screens show for `COC(=O)c1sccc1NC(=O)c1c(Cl)cccc1Cl`?
NPC1 promoter act: -3%; FLuc modulator: 2%; ELG1 genotoxic: 2%; Rab9 prom act: -3%

How did NC1=C2NC=N[C@@H]2N(C/C=C\c2ccccc2)C=N1 do in these assays?
SMN2 splice enh: -15%[9.22 µM]; Luc counter: -2%[7.66 µM]

What do the screens show for `C=CCc1cccc(/C=N/NC(=O)c2ccccc2Br)c1O`?
NPC1 promoter act: -4%; FLuc modulator: inconclusive; ELG1 genotoxic: inconclusive; Rab9 prom act: -3%

How did Oc1ccccc1/C=N/NC(=S)NC1CC2CC1C1C=CCC21 (configuration not stated) do in these assays?
NPC1 promoter act: 17%; FLuc modulator: 5.4µM*; ELG1 genotoxic: inconclusive; Rab9 prom act: inconclusive

Results for O=C(Cc1ccccc1)N(Cc1cccnc1)c1nc2ccc(F)cc2s1 ?
FLuc modulator: 1%

How did CN=c1scc(-c2ccccc2Br)n1/N=C/c1ccc[nH]1 do in these assays?
Luc counter: -9%; NPC1 promoter act: inconclusive; FLuc modulator: 1.1µM*; ELG1 genotoxic: 0.46µM*; Rab9 prom act: inconclusive

What do the screens show for `CN(C)c1ccc(-c2nc3cnccn3c2Nc2cccc(C(F)(F)F)c2)cc1`?
SMN2 splice enh: 2%; FLuc modulator: -16%

Results for Cc1ccc(-n2nc(CO)c(C(=O)NCCCCc3ccccc3)n2)cc1 ?
SMN2 splice enh: 21%; FLuc modulator: 6%

What do the screens show for `Cc1ccc2c(CN3CCC(C)CC3)cc(=O)oc2c1C`?
NPC1 promoter act: inconclusive; FLuc modulator: 17µM*; ELG1 genotoxic: inconclusive; Rab9 prom act: inconclusive

Results for Cc1ccc(-n2ncc3c(NCc4cccnc4)ncnc32)cc1C ?
NPC1 promoter act: 2.2µM*; FLuc modulator: 4.8µM*; ELG1 genotoxic: 9.2µM*; Rab9 prom act: inconclusive

What do the screens show for `COc1ccc(/C=N/NC(=O)C(=O)Nc2ccccn2)cc1OC`?
SMN2 splice enh: -21%; Luc counter: 0%; NPC1 promoter act: -1%; FLuc modulator: -13%; ELG1 genotoxic: 0%; Rab9 prom act: 11%

What do the screens show for `Cc1c(C(=O)Nc2nnc(C(F)(F)F)s2)oc2ccccc12`?
SMN2 splice enh: -14%; Luc counter: 0%; NPC1 promoter act: inconclusive; FLuc modulator: 11µM*; ELG1 genotoxic: 8%; Rab9 prom act: inconclusive

What do the screens show for `COc1ccc2c(c1)CC/C(=C\c1ccc(OC)c(Cn3cccn3)c1)C2=O`?
SMN2 splice enh: -48%; Luc counter: -3%; NPC1 promoter act: -3%; FLuc modulator: 13µM*; ELG1 genotoxic: -22%; Rab9 prom act: 8%

How did O=C(/C=C/c1cccc(Cl)c1)c1nc2ccccc2[nH]1 do in these assays?
SMN2 splice enh: -100%; Luc counter: -15%; NPC1 promoter act: -2%; FLuc modulator: 2.7µM*; ELG1 genotoxic: 24%; Rab9 prom act: 1%

Results for Cc1ccc(C(=O)Nc2nnc(C)s2)o1 ?
SMN2 splice enh: 0%; Luc counter: 16%; NPC1 promoter act: 13%; FLuc modulator: -3%; ELG1 genotoxic: 4%; Rab9 prom act: 15%
